Experimental data from PubChem BioAssay AID435003 (Sanford-Burnham Center for Chemical Genomics, 2010).
Among all 330,000 compounds or so, about 1,700 (0.52%) were called active. Rule as the data show it: active = inhibition above about 50%; inactive = the rest. Only a selection was taken, and actives are over-represented in it overall.

Experiment: inhibitors of induced NF-kB luciferase reporter, primary screen, TCR NF-kB activation inhibitor project, cell-based, luminescence, uHTS (AID 435003)
Conditions: Jurkat, PMA/ionomycin-induced NF-kB luciferase reporter, at 4 µM, hits give high values

inhibition, active:
O=C(NCc1ccc2c(c1)OCO2)c1cc([N+](=O)[O-])ccc1N1CCOCC1 60.2%, COc1ccc(C2=Nn3c(nnc3-c3ccccc3OC)SC2)cc1OC1CCCC1 57.3%, Cc1ccc(O)c(NC(=O)c2cc(-c3ccco3)on2)c1 96.2%, CC[n+]1cc(C)ccc1/C=C/c1ccc(N(C)C)cc1 84.4%

inhibition, inactive:
CC(C)(C)c1ccc(OC2=CS(=O)(=O)c3ccccc32)cc1 -29.9%, COC(=O)c1ccc(C(=O)Nc2cc(Cl)ccc2Cl)cc1NC(=O)c1ccccc1C -2.99%, COc1ccc(NC(=O)CN2C(=O)COc3ccc(S(=O)(=O)N4CCOCC4)cc32)c(OC)c1 0.923%, O=C(O)/C=C/C(=O)NNc1ccc([N+](=O)[O-])cc1 9.38%, O=C(Nc1ccccc1C(F)(F)F)c1cc(-c2ccc(O)cc2)on1 -35.1%, COc1cc([C@H](Cc2ccccc2)NC(C)=O)oc(=O)c1 8.38%, Cc1cc(C)cc(NC(=O)N2CCC(NC(=O)c3ccc(F)cc3)CC2)c1 -8.05%, Cc1ccc(NC(=O)NNC(=O)c2sccc2-n2cccc2)cc1 6.7%, COc1cc(CC(=O)Nc2nc(-c3ccc(F)c(F)c3)cs2)cc(OC)c1OC 49.7%, CC1CC(C)CN(C(=O)CCNC(=O)Cn2cnc3ccccc3c2=O)C1 (configuration not stated) -7.78%, O=C1NC(c2cc3c(cc2Cl)OCO3)Oc2ccccc21 (configuration not stated) -7.28%, COc1ccc(CC(=O)NCc2nnc(SCC(=O)Nc3nccs3)n2C)cc1 -0.699%, CCSC1=C(C#N)C(=O)n2c1cc1c2CCCC1 3.71%, NC1=NC2(CCCCC2)N(c2ccc(F)cc2F)C(N)=N1 2.27%, CCOc1ccccc1N1CCN(C(=O)COc2ccc3c(C)cc(=O)oc3c2)CC1 26.6%, N#Cc1c(NC(=O)c2ccc(N3CCOCC3)c([N+](=O)[O-])c2)sc2c1CCCC2 -30%, O=[N+]([O-])c1ccc(N2CCNCC2)cc1NCc1cccnc1 1.76%, CN(NC(=O)c1ccccc1)c1nc2ccccc2nc1C(F)(F)F 40.2%
